The panel holds about 83,000 compounds, 20% with a hit somewhere; the sample as a whole holds those more often.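 Testing used 96-well plates and a 48-hour single-concentration exposure. Example: -40 means 40% of the starting cells died.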 Active and inactive are the calls of the source. The calls were made as follows: active = growth percent below 10; inactive = the rest.
How the values were obtained:
Experiment in all cases: NCI-60 one-dose screen, 48 h (100 = growth as untreated, 0 = no growth, -100 = all killed)
Details in all cases: 10 µM
[1] = test system: SK-MEL-2 melanoma
[2] = test system: EKVX NSCLC
[3] = test system: SN12C renal
[4] = test system: UO-31 renal
[5] = test system: TK-10 renal
[6] = test system: ACHN renal
[7] = test system: CAKI-1 renal
[8] = test system: A498 renal
[9] = test system: CCRF-CEM leukemia
[10] = test system: MOLT-4 leukemia
[11] = test system: SR leukemia
[12] = test system: RPMI-8226 leukemia
[13] = test system: OVCAR-8 ovarian
[14] = test system: OVCAR-5 ovarian
[15] = test system: OVCAR-4 ovarian
[16] = test system: SK-OV-3 ovarian
[17] = test system: IGROV1 ovarian
[18] = test system: OVCAR-3 ovarian
[19] = test system: HS 578T breast
[20] = test system: NCI/ADR-RES ovarian

Measured: growth

COc1ccc(C2=Cc3ccc(OC(C)=O)cc3OC2)cc1
inactive: [1] 97.5% | [2] 66.2% | [3] 87.2% | [4] 49.1% | [5] 102% | [6] 80.8% | [7] 88.2% | [8] 82.2% | [9] 70.8% | [10] 44.5% | [11] 64.5% | [12] 83.4% | [13] 95.8% | [14] 101% | [15] 88.1% | [16] 119% | [17] 102% | [18] 93.1% | [19] 103% | [20] 85.2%

CCOC(=O)C(=O)Cc1cccnn1
inactive: [1] 103% | [2] 111% | [3] 99.9% | [4] 82.9% | [5] 101% | [6] 103% | [7] 103% | [8] 113% | [9] 91.7% | [10] 93.4% | [12] 102% | [13] 103% | [15] 102% | [16] 106% | [17] 109% | [18] 122% | [19] 133% | [20] 104%

CC(=O)CS(C)(=O)=O
inactive: [1] 103% | [2] 93.6% | [3] 105% | [4] 92.4% | [5] 103% | [6] 106% | [7] 101% | [8] 98.8% | [9] 103% | [10] 106% | [11] 94.8% | [12] 105% | [13] 105% | [14] 102% | [15] 112% | [16] 104% | [17] 108% | [18] 111% | [19] 107% | [20] 109%

Nc1cc2c(cc1Cl)-c1ccc(Cl)cc1C2=O
inactive: [1] 95.7% | [2] 67.7% | [3] 93.1% | [4] 61.6% | [5] 117% | [6] 98.4% | [7] 96.4% | [8] 95.7% | [9] 86.1% | [10] 81.4% | [11] 109% | [12] 88.8% | [13] 92.1% | [14] 100% | [15] 98.8% | [16] 98.6% | [17] 107% | [18] 104% | [19] 97.3% | [20] 99.5%

C=CCn1ccc(=O)nc1SC
inactive: [1] 107% | [2] 104% | [3] 104% | [4] 89% | [5] 101% | [6] 108% | [7] 106% | [8] 104% | [9] 104% | [10] 100% | [11] 112% | [12] 108% | [13] 100% | [14] 109% | [15] 106% | [16] 105% | [17] 120% | [18] 113% | [19] 106% | [20] 104%

COc1cc(-c2n/c(=C\c3c(O)[nH]c4ccccc34)cc3c2=Nc2ccccc2-3)cc(OC)c1OC
active: [8] -16.3% | [10] -13.5% | [11] 8.26% | [16] -9.66% | [18] -16.6% | [19] 3.83% | [20] 4.78%
inactive: [1] 35.6% | [2] 45.8% | [3] 34.3% | [4] 33.9% | [5] 57.9% | [6] 37.2% | [7] 29.5% | [12] 25.5% | [13] 11.3% | [14] 46.4% | [15] 26.8% | [17] 44.3%

COc1cc(-c2nc(-c3nnc(-c4cccnc4)o3)c3ccccn23)cc(OC)c1OC
inactive: [1] 111% | [2] 106% | [3] 99.6% | [4] 74.9% | [5] 109% | [6] 99% | [7] 104% | [8] 83% | [10] 93.7% | [11] 104% | [12] 60.9% | [13] 73.8% | [14] 110% | [15] 123% | [16] 108% | [17] 103% | [18] 129% | [19] 103% | [20] 82.2%

CCN(CC)CC(O)CNc1ccnc2cc(Cl)c(Cl)cc12 (stereo not given)
inactive: [1] 108% | [2] 92% | [3] 79% | [4] 53.7% | [5] 95.2% | [6] 98.4% | [7] 80.7% | [8] 98.7% | [9] 94.9% | [10] 82.3% | [11] 28.4% | [12] 90.3% | [13] 84.3% | [15] 85.9% | [16] 106% | [17] 91.1% | [18] 92.5% | [19] 103% | [20] 87.1%

O=C(Nc1cccc([N+](=O)[O-])c1)NN1CCCCCC1
inactive: [1] 105% | [2] 81.3% | [3] 96.5% | [4] 92.5% | [5] 105% | [6] 94.6% | [7] 96.2% | [8] 77.3% | [9] 86.1% | [10] 106% | [11] 108% | [12] 60.5% | [13] 99.2% | [14] 105% | [15] 98.1% | [16] 114% | [17] 109% | [18] 87.4% | [19] 97.2% | [20] 91.4%

Cc1ccc(Cl)cc1Nc1nc(C(F)(F)F)ccc1C(=O)N/N=C/c1c(Cl)cccc1Cl
active: [1] 0.639% | [2] 4.91% | [3] 9.96% | [4] -23.3% | [6] 0.0524% | [7] -12.5% | [8] -13.3% | [9] -21.2% | [10] 8.23% | [12] -51.2% | [16] -8.46% | [17] -8.67% | [18] -28.5% | [20] 5.19%
inactive: [5] 22.7% | [11] 123% | [13] 10.6% | [14] 24.2% | [15] 17.5%

CC(=O)OC1Oc2ccccc2-c2oc(=O)c(-c3ccc(F)cc3)cc21 (stereo not given)
active: [8] -16.1% | [19] -26.6%
inactive: [1] 86.2% | [2] 34.2% | [3] 88.3% | [5] 92.9% | [6] 104% | [7] 93.1% | [9] 91.5% | [10] 88.6% | [11] 65.3% | [12] 90.8% | [13] 77.7% | [14] 104% | [15] 88.6% | [16] 92.6% | [17] 59.8% | [18] 110% | [20] 96.4%

COc1cc([C@@H]2c3cc4c(cc3[C@H](SC(=N)N)[C@H]3COC(=O)[C@H]23)OCO4)cc(OC)c1OC
inactive: [1] 30.8% | [2] 33.2% | [3] 27.3% | [4] 29.3% | [5] 72.4% | [8] 48.2% | [10] 26% | [11] 14.1% | [13] 23.5% | [14] 28.2% | [15] 54.7%
active: [7] 5.13% | [9] 4.96% | [12] 8.62% | [16] -4.1% | [17] -0.422% | [18] 1.61% | [20] -0.709%

C/C(=N/NC(=O)c1sc(=S)n(C)c1N)c1cc2cc(Cl)ccc2o1
active: [8] -3.76% | [19] 5.99%
inactive: [1] 98.9% | [2] 98.5% | [3] 90.8% | [5] 101% | [6] 96% | [7] 117% | [9] 81.8% | [10] 76.5% | [11] 98.7% | [12] 87.3% | [13] 14.3% | [14] 101% | [15] 117% | [16] 102% | [17] 51.6% | [18] 110% | [20] 104%

CCCCOCC(=O)NC(NP(=O)(N(C)C)N(C)C)C(Cl)(Cl)Cl (stereo not given)
inactive: [1] 107% | [2] 98.1% | [3] 110% | [4] 92% | [5] 134% | [6] 143% | [7] 92.3% | [8] 118% | [10] 99.5% | [11] 111% | [12] 100% | [13] 62.8% | [14] 109% | [15] 116% | [16] 124% | [18] 98% | [19] 113% | [20] 105%

C/C(=N\NC(N)=S)C(C)(C)O
inactive: [1] 98.5% | [2] 67.1% | [3] 87.1% | [4] 68.9% | [5] 126% | [6] 90.2% | [7] 89.6% | [8] 91.7% | [10] 44.9% | [12] 74% | [13] 55.3% | [14] 105% | [15] 66.6% | [16] 109% | [17] 22.4% | [18] 53.1% | [19] 97.1% | [20] 32.7%

COc1ccc(-c2n/c(=C\c3c(O)[nH]c4ccccc34)cc3c2=Nc2ccccc2-3)cc1
active: [10] 2.65% | [11] 6.48% | [15] 5.98% | [20] 5.95%
inactive: [1] 84.5% | [2] 72.4% | [3] 91.6% | [4] 58.3% | [5] 97.5% | [6] 98.7% | [7] 71.6% | [12] 24.7% | [13] 20.1% | [14] 89.1% | [16] 93.5% | [17] 85.6% | [19] 80.7%

COc1ccc(-c2ccccc2)cc1C(=O)c1ccc(-c2ccccc2)cc1
inactive: [1] 58.9% | [2] 88.8% | [3] 96.6% | [4] 60.6% | [5] 88.3% | [6] 105% | [7] 52.2% | [8] 93.6% | [10] 65.9% | [11] 23.8% | [13] 93.1% | [15] 96.3% | [16] 76.6% | [17] 63.5% | [18] 60.9% | [19] 81.5% | [20] 41.2%
